Experimental data: PubChem BioAssay AID1159580 (chemical genetic matrix, 2015)
Hit rate of the full screen: of about 5,500 compounds, about 2,000 (36%) were called active. Not shown: some 18% with an inconclusive outcome. Cut-off read from the data, not from the text of the source: active = normalized growth mostly below about 0.91 (no sharp cut-off); inconclusive = no clear call, values can overlap the other calls; inactive = mostly above about 0.92. Some of the results follow.

Assay: chemical genetic growth profiling, strain panel (AID 1159580);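 note: tested at 20 µM; growth read once vehicle control cultures reached saturation at 30 °C; 1 = growth at the plate median or of vehicle wells; lower values mean less growth of the strain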
Details: S. cerevisiae deletion strains, growth OD

Measured: normalized growth

CCN[C@@H]1C[C@H](N)[C@@H](O[C@H]2OC(CN)=CC[C@H]2N)[C@H](O)[C@H]1OC1OC[C@](C)(O)[C@H](NC)[C@H]1O (stereo not given in full)
inactive: locus YAL021C, strain ccr4, active compounds read low 0.983 | locus YAL026C, strain drs2, active compounds read low 0.995 | locus YAL030W, strain snc1, active compounds read low 1.01 | locus YBL061C, strain skt5, active compounds read low 1 | locus YBR009C, strain hhf1, active compounds read low 1.02 | locus YBR023C, strain chs3, active compounds read low 1 | locus YBR171W, strain sec66, active compounds read low 0.996 | locus YBR231C, strain swc5, active compounds read low 1.01 | locus YBR279W, strain paf1, active compounds read low 1.01 | locus YCL011C, strain gbp2, active compounds read low 0.977 | locus YCL016C, strain dcc1, active compounds read low 1 | locus YCL061C, strain MRC1, active compounds read low 0.989 | locus YCL069W, strain vba3, active compounds read low 0.994 | locus YCR088W, strain abp1, active compounds read low 0.983 | locus YDL005C, strain med2, active compounds read low 1 | locus YDL040C, strain nat1, active compounds read low 1.01 | locus YDR001C, strain nth1, active compounds read low 0.985 | locus YDR069C, strain doa4, active compounds read low 1.01 | locus YDR137W, strain rgp1, active compounds read low 0.96 | locus YDR159W, strain sac3, active compounds read low 1.01 | locus YDR195W, strain ref2 0.993 | locus YDR297W, strain sur2, active compounds read low 0.998 | locus YDR334W, strain swr1, active compounds read low 0.979 | locus YDR335W, strain msn5, active compounds read low 0.986 | locus YDR392W, strain spt3, active compounds read low 0.998 | locus YEL003W, strain gim4, active compounds read low 0.989 | locus YEL037C, strain rad23, active compounds read low 0.948 | locus YEL061C, strain CIN8 (second series), active compounds read low 0.981 | locus YER015W, strain faa2, active compounds read low 1.02 | locus YER016W, strain bim1, active compounds read low 0.997 | locus YER111C, strain swi4, active compounds read low 0.994 | locus YER155C, strain BEM2 (second series), active compounds read low 1.01 | locus YFR010W, strain ubp6, active compounds read low 0.975 | locus YGL167C, strain pmr1, active compounds read low 0.998 | locus YGL173C, strain kem1, active compounds read low 1 | locus YGL227W, strain vid30, active compounds read low 0.995 | locus YGL240W, strain doc1, active compounds read low 1.01 | locus YGL253W, strain hxk2, active compounds read low 0.995 | locus YHR013C, strain ard1, active compounds read low 1.02 | locus YHR027C, strain rpn1, active compounds read low 0.999 | locus YHR030C, strain SLT2, active compounds read low 0.97 | locus YHR079C, strain IRE1, active compounds read low 1.02 | locus YHR142W, strain chs7, active compounds read low 0.946 | locus YJL092W, strain hpr5, active compounds read low 0.984 | locus YJL095W, strain BCK1 (second series), active compounds read low 1.01 | locus YJL095W, strain BCK1, active compounds read low 0.972 | locus YJL115W, strain asf1, active compounds read low 0.998 | locus YJL129C, strain trk1, active compounds read low 0.989 | locus YJL154C, strain vps35, active compounds read low 0.996 | locus YJL164C, strain tpk1, active compounds read low 0.996 | locus YJL166W, strain qcr8, active compounds read low 1.01 | locus YJL187C, strain SWE1, active compounds read low 1 | locus YJR066W, strain TOR1, active compounds read low 0.947 | locus YKL160W, strain elf1, active compounds read low 0.986 | locus YKR026C, strain gcn3, active compounds read low 0.978 | locus YKR091W, strain srl3, active compounds read low 0.995 | locus YLL001W, strain dnm1, active compounds read low 0.981 | locus YLL026W, active compounds read low 1.01 | locus YLL041C, strain sdh2, active compounds read low 0.988 | locus YLR027C, strain aat2, active compounds read low 1.01 | locus YLR113W, strain HOG1, active compounds read low 0.953 | locus YLR221C, strain rsa3, active compounds read low 0.987 | locus YLR258W, strain gsy2, active compounds read low 1 | locus YLR262C, strain YPT6 (second series), active compounds read low 1 | locus YLR320W, strain mms22, active compounds read low 1.01 | locus YLR342W, strain FKS1, active compounds read low 0.997 | locus YLR357W, strain rsc2, active compounds read low 0.986 | locus YLR370C, strain arc18, active compounds read low 0.994 | locus YLR384C, strain iki3, active compounds read low 1 | locus YML120C, strain ndi1, active compounds read low 0.983 | locus YMR058W, strain fet3, active compounds read low 0.986 | locus YMR125W, strain sto1, active compounds read low 1 | locus YMR129W, active compounds read low 0.994 | locus YMR205C, strain PFK2, active compounds read low 1.03 | locus YMR231W, strain pep5, active compounds read low 1 | locus YNL071W, strain lat1, active compounds read low 1 | locus YNL183C, strain NPR1, active compounds read low 0.935 | locus YNL209W, strain ssb2, active compounds read low 1 | locus YNL248C, strain rpa49, active compounds read low 0.949 | locus YNL322C, strain KRE1 (second series), active compounds read low 0.995 | locus YNR049C, strain mso1, active compounds read low 0.995 | locus YOR001W, strain rrp6, active compounds read low 0.982 | locus YOR070C, strain gyp1, active compounds read low 0.996 | locus YOR080W, strain dia2, active compounds read low 0.998 | locus YOR083W, strain WHI5, active compounds read low 0.995 | locus YOR106W, strain vam3, active compounds read low 0.985 | locus YOR231W, strain MKK1, active compounds read low 0.986 | locus YOR265W, strain rbl2, active compounds read low 1 | locus YOR270C, strain vph1, active compounds read low 0.939 | locus YOR290C, strain snf2, active compounds read low 0.987 | locus YPL051W, strain arl3, active compounds read low 1 | locus YPL078C, strain atp4, active compounds read low 0.972 | locus YPL106C, strain sse1, active compounds read low 1 | locus YPL240C, strain hsp82, active compounds read low 0.986 | locus YPL256C, strain CLN2, active compounds read low 0.963
